In the library only some 9.2% were active in any assay of this set; here they are far more common.
SMN2 splice enh = increases expression of the SMN2 splice variant; 2.8% of 210,000 active; HEK293 SMN2-luciferase splicing reporter, luminescence, 30-36 h; AID 1458; Potency, µM (series often up to 46.1 µM), inactives show at the highest dose activity change, positive = activation, actives largely listed as activators; further: % of control where 0% means no effect; nearly all actives have a fitted effect of over 55% in size
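HEK293 cells carry an SMN2 […]–luciferase reporter in which exon 7 inclusion puts luciferase in frame. Cells were plated 10-12 h before compound addition, then incubated 30-36 h at 37C. ONE-Glo luminescence was read; sodium butyrate at 4.5 mM final served as control.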
Rab9 promoter act = activates the Rab9 promoter. AID 485297. Huh7 Rab9 promoter-luciferase reporter, luminescence, 24 h. 2.8% of 320,000 active. Potency, µM (titrated, usually from 9.22 µM), without a hit: at the top dose activation, negative = inhibition, usual class: activators; further: % of control where 0% means no effect; nearly all actives have a fitted effect of over 60% in size
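Stable Rab9-luc Huh7, 1500 cells/well, 2 h settle; cmpd in DMSO, 24 h, 37 °C/5% CO2; luciferase reagent 10 min RT; luminescence.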
NPC1 promoter act = activates the NPC1 promoter. Huh7 NPC1 promoter luciferase reporter, 24 h. Potency, µM (series often up to 9.22 µM), without a hit: at the top dose activation, usual class: activators. AID 485313. 2.4% of 320,000 active; further: % of control where 0% means no effect; nearly all actives have a fitted effect of over 60% in size
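Luminescence read-out of NPC1 promoter-driven luciferase in stably transfected Huh7 cells; compounds delivered in DMSO and left 24 h at 37C, 5% CO2, qHTS titration format.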
ELG1 genotox = inducers of genotoxicity in HEK293T ELG1-luciferase cells; HEK293T ELG1-luciferase reporter, luminescence, 16 h; Potency, µM (series often up to 46 µM), for the others: at the highest dose activity change, positive = activation, hits mostly activators; 1.3% of 330,000 active; AID 504466; further: % of control where 0% means no effect; nearly all actives have a fitted effect of over 60% in size
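Screening used a luciferase reporter fused to human ELG1 in HEK293T cells. Luminescence was read on a CCD plate imager after 16 hr exposure and 30 min ONE-Glo incubation.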
ELG1 DNA repair = blocks ELG1-dependent DNA repair in HEK293T cells; 2.3% of 330,000 active; HEK293T ELG1-luciferase reporter, luminescence, 16 h; DNA damage induced by 5-fluorouridine; AID 504467; Potency, µM (highest dose often 46.1 µM), for the others: at the top dose activity change, negative = inhibition, hits mostly inhibitors; further: on the % scale 0 is the no-effect control and ±100 the full control effect; nearly all actives have a fitted effect of over 55% in size
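Luminescence from the luciferase reporter, measured 30 min after ONE-Glo reagent at room temperature, was the read-out. Beforehand, 2,000 cells per well were exposed for 16 hr at 37 °C to 5-fluorouridine together with compound or vehicle.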
FLuc counter = firefly luciferase modulation, counter-screen for miR-21 project. purified FLuc, Km substrates, luminescence inhibition. Potency, µM (top dose mostly 57.5 µM), inactives show at the top dose activity change, negative = inhibition, actives largely listed as inhibitors. 6.9% of 360,000 active;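 further: plate controls were vehicle for no effect and reference inhibitor for full effect; nearly all actives have a fitted effect of over 55% in size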
Target sequence (P08659 whole entry, looked up): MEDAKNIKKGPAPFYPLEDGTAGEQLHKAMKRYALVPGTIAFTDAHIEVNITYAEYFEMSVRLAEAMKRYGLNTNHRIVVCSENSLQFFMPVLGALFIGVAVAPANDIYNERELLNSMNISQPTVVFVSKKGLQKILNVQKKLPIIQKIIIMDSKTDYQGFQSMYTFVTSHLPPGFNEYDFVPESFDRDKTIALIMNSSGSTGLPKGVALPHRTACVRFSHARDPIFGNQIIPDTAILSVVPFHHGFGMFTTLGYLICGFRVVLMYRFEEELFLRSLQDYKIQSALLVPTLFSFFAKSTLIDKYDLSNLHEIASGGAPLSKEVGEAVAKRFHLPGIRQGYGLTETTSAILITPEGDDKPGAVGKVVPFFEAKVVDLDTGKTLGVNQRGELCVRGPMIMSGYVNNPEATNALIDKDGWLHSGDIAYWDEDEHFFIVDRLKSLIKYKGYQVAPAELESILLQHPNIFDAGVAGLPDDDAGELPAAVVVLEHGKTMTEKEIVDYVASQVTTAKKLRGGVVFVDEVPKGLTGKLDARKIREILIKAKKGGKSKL
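Purified P. pyralis luciferase (10nM final) with 10uM D-luciferin and 10uM ATP (Km levels) in 50mM Tris acetate pH 7.5, 10mM Mg acetate, 0.01% Tween-20, 0.05% BSA; qHTS 6-point titration, ~60 µM downward; luminescence read.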
Active calls of the source: *; ? = inconclusive; nt = no result shown; [ ] = dose if it differs, or a comment. The call rests on the fitted dose curve; in most records, active means well fitted curve in the direction sought with a large enough effect; inconclusive means small, poorly fitted or top-dose-only effect, or another doubt; inactive means no such curve, though single readings can be large; an effect the other way counts as inactive or inconclusive. Potency means the concentration at half of the fitted maximal effect.

SMILES | SMN2 splice enh | Rab9 promoter act | NPC1 promoter act | ELG1 genotox | ELG1 DNA repair | FLuc counter
CCOC(=O)[C@H]1[C@H]2COc3ccc(C)cc3[C@@H]2N2C(=O)c3cc(C)ccc3NC(=O)[C@@]12C | nt | nt | nt | 2% | ? | nt
Cc1cc(Cl)n2c(nc3ccccc32)c1C#N | -107% | -10% | -19% | ? | 21µM* | -4%
O=C(NCc1ccco1)c1nc2c(nnn2Cc2ccccc2Cl)c(=O)[nH]1 | -56% | -22% | -20% | -8% | 21µM* | 0%
Cc1cc2nc(-c3ccc(SCC(=O)Nc4ccc(S(=O)(=O)N5CCCC5)cc4)nc3)[nH]c2cc1C | 13µM* | 2µM* | 2.5µM* | ? | ? | 0.3µM*
COc1ccc2c(c1)C(c1cccs1)=NNC(c1ccncc1)=N2 | nt | -8% | -3% | -6% | ? | -16%
COc1ccc(CN(CC(=O)NCc2ccc(F)cc2)C(=O)c2csnn2)cc1 | nt | -2% | 12% | -1% | 2% | -1%
O=C(Nc1cccc(NC(=O)c2ccco2)n1)c1ccco1 | nt | -4% | 0% | -1% | -2% | ?
Nc1cccc(N)c1 | -5% | nt | nt | nt | nt | nt
COC(=O)[C@H]1[C@H]2C[C@@H]3c4[nH]c5cc(OC)ccc5c4CCN3C[C@H]2C[C@@H](OC(=O)c2cc(OC)c(OC)c(OC)c2)[C@@H]1OC | 8% | -23%[46.1 µM] | -14%[46.1 µM] | -18% | 10µM* | 7%
CC(C)(C)c1ccc(C(=O)c2c[nH]c(C(=O)NCCCn3ccnc3)c2)cc1 | -50% | 5% | 24% | 1% | ? | 19µM*
CC(=O)c1ccc(NC(=O)CSc2nnc(NC(=O)c3ccco3)s2)cc1 | nt | ? | ? | ? | ? | 2.4µM*
Cc1cc(C)cc(NC(=O)c2cc(S(=O)(=O)N3CCCCC3)c[nH]2)c1 | nt | nt | nt | nt | nt | -4%
CN(C)c1ccc(C(C(=O)NCC2CCCO2)N(C(=O)c2snc(C(N)=O)c2N)c2ccc3c(c2)OCO3)cc1 (stereo unspecified) | nt | -11% | -1% | 0% | 21µM* | 1%
CCN(C(=O)CSc1nnc(-c2ccco2)n1C)c1c(N)n(Cc2ccccc2)c(=O)[nH]c1=O | nt | -5% | 0% | -1% | 14% | -1%
CCOC(=O)C1=C(C)NC(C)=C(C(=O)OCC)C1C(=O)OCC(=O)NCCc1ccccc1 | nt | nt | nt | -2% | 23µM* | nt
C=CC[C@@H](CC(=O)N(CCO)Cc1ccccc1)C(=O)NC[C@@H](OC(=O)[C@@H](CC=C)Cc1ccc(F)cc1)c1ccccc1 | nt | nt | nt | -10% | ? | nt
COc1ccc(NC(=O)/C=C/c2cccc(F)c2)cn1 | 11µM* | 2.2µM* | 2µM* | ? | ? | 7.6µM*
C/C(=C\C(=O)c1ccc(C)cc1)Nc1cccc(O)c1 | ? | 0.63µM* | 2.8µM* | ? | ? | 0.85µM*
O=C(N/N=C/c1coc2ccc(Cl)cc2c1=O)c1ccc(O)cc1 | nt | 0% | -1% | -20% | ? | -1%
COc1ccc(-c2csc(NNC3=NCCCCC3)n2)cc1 | -2% | 15% | 0% | -1% | ? | ?
COC(=O)c1ccc(NC(=O)c2ccc(CN3CCOCC3)cc2)cc1 | -85% | -25% | -5% | 0% | 8.2µM* | ?
Cn1cc(CNC(=O)c2cc(-c3ccccc3)nc3ccc(Br)cc23)cn1 | 19% | 2% | 0% | -2% | -2% | 5.4µM*
CCOC(=O)c1c(C)oc2c1C(=O)c1ccccc1C2=O | -69% | -13% | -2% | -13% | 7.3µM* | -8%
CCn1c(C(=O)O)c(CC(=O)Nc2ccccc2OC)c2ccccc21 | nt | 0% | 1% | 0% | -3% | 1%
COC(=O)c1ccc2c(=O)n(-c3ccccc3F)c(=S)[nH]c2c1 | -55% | 16% | -3% | -2% | 18µM* | -9%
SMILES | SMN2 splice enh | Rab9 promoter act | NPC1 promoter act | ELG1 genotox | ELG1 DNA repair | FLuc counter
O=C(CC1CC2CCC1C2)N1CCN(S(=O)(=O)c2ccccc2C(F)(F)F)CC1 (stereo unspecified) | nt | 0% | -3% | -6% | 11µM* | 3%
Cc1ccc(-c2ccc(CO)o2)cc1N | -47% | -9% | 8% | -19% | ? | -18%
COc1ccccc1-n1nc(C)c(-c2ccccc2)c1N | -11% | 1% | 0% | 0% | 0% | -14%
CCOC(=O)Cc1csc(NC(=O)CN2CCOCC2)n1 | nt | -2% | 2% | -1% | 15% | 4%
COc1ccc2[nH]c(C(=O)N3CCNCC3)cc2c1OC | nt | -4% | 0% | ? | ? | 3%
COC(=O)/C=C/c1c(C)nc(NCc2ccccc2)nc1Cl | nt | -3% | -2% | 2% | -14% | -10%
Cc1oc(=O)cc(OCc2ccccc2)c1C | nt | nt | nt | 15% | 5% | nt
OCCN1CC(O)C(O)C(O)C1CO (stereo unspecified) | 6% | nt | nt | nt | nt | nt
Cc1cc(Cl)c2oc(C(=O)NCCC3CCCCO3)c(C)c2c1 (stereo unspecified) | nt | ? | ? | ? | ? | 21µM*
CC(C)(C)C1CCc2c(sc3nc(-c4cc5ccccc5oc4=O)[nH]c(=O)c23)C1 (stereo unspecified) | nt | nt | nt | nt | nt | -13%
O=C(Nc1ccc2c(c1)OCCO2)c1cc(-c2ccccn2)nc2ccc(Br)cc12 | -7% | -8% | -5% | 14% | 1% | -4%
Cc1ccc(OCC(=O)Nc2ccc3c(c2)OCO3)c([N+](=O)[O-])n1 | 20µM* | ? | ? | ? | ? | 6µM*
O=c1cc(-c2ccccc2)cc(-c2ccccc2)n1O | nt | -4% | -4% | -10% | ? | 1%
Cc1cc(OCc2cc(C(=O)N(C)CCc3cnn(C)c3)no2)cc(C)c1Cl | nt | 3.2µM* | 2.8µM* | ? | ? | 8.5µM*
c1ccc(COc2ccc(OCCn3cncn3)cc2)cc1 | 11µM* | 3.2µM* | 2.5µM* | 9.2µM* | ? | 9.5µM*

Source: PubChem
